Reference: PubChem BioAssay (Tox21)
Records with an inconclusive call do not appear. The source made the active and inactive calls. Unless noted, calls come from the whole dose curve; as a rule, active = well fitted curve in the direction sought with a large enough effect in the repeat runs; inconclusive = weak or mixed curves; inactive = no such curve, though single readings can be large; an effect the other way counts as inactive or inconclusive.

Columns and labels:
[1] = qHTS assay for small molecule agonists of the p53 signaling pathway (AID 651631; calls by dose curve; note: nearly all actives have a fitted effect of over 15% in size)
Summary of the method: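 Read-out is beta-lactamase FRET fluorescence measured 2 h after substrate addition at room temperature, in HCT-116 cells with a p53 response element-driven reporter exposed to compounds for 16 h at 37 °C.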

[2] = qHTS assay for small molecules that induce genotoxicity in human embryonic kidney cells expressing luciferase-tagged ATAD5 (AID 651632); note: nearly all actives have a fitted effect of over 15% in size
Summary of the method: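 A rise in luciferase signal from ATAD5-tagged HEK293T cells marks genetic stress. Cells were exposed to compounds for 16 hr at 37C, 5% CO2, then luciferase was quantified after a 30 min room-temperature incubation with Amplite.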

[3] = qHTS assay for small molecule agonists of the p53 signaling pathway - cell viability (AID 651633; calls by dose curve;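 note: p53RE-bla HCT reporter cells with a stable beta-lactamase p53 reporter; series mostly up to about 83 µM; nearly all actives have a fitted effect of over 30% in size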)
Summary of the method: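 p53RE-bla cells were treated with compound for 16 hours at 37 C. Cytotoxicity was then measured as CellTiter-Glo luminescence after 30 min at room temperature.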

[4] = qHTS assay for small molecules that induce genotoxicity in human embryonic kidney cells expressing luciferase-tagged ATAD5 - cell viability (AID 651634; calls by dose curve; note: nearly all actives have a fitted effect of over 25% in size)
Summary of the method: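 Cytotoxicity counter-readout: after 15.5 hr compound treatment at 37C, live-cell protease activity in ATAD5-luciferase HEK293T cells measured by CellTiter-Fluor fluorescence, 30 min development at 37C.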

[5] = qHTS assay for small molecule disruptors of the mitochondrial membrane potential (AID 720635)
Summary of the method: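 HepG2 cells exposed to compound 1 hr at 37C, then Mito-MPS dye 30 min. Ratio read of aggregate (540/590 nm) versus monomer (490/535 nm) fluorescence.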

[6] = qHTS assay to test for compound auto fluorescence at 590 nm (red) in HepG2 cells (AID 720674)
Summary of the method: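 HepG2 cells, 2,000 per well in MEM with 10% FBS, attached overnight at 37 C, then got 23 nL compound or DMSO. After 1 hr at 37 C, 5% CO2, red fluorescence was read at 540/590 nm against Rose Bengal sodium as reference.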

[7] = qHTS assay to test for compound auto fluorescence at 535 nm (green) in HepG2 cells (AID 720675)
[8] = qHTS assay to test for compound auto fluorescence at 460 nm (blue) in HEK293 cells (AID 720678)
Summary of the method: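 HEK293, 2,000 cells/well, 10% dialyzed FBS; attach 4-5 hr 37C; pin compound or DMSO; o/n 37C/5% CO2; fluorescence 405/460 nm; triamterene-equivalent units.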

[9] = qHTS assay to test for compound auto fluorescence at 590 nm (red) in HEK293 cells (AID 720679)
Summary of the method: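 Intensity at 540nm excitation and 590nm emission is reported as Rose Bengal sodium-equivalent autofluorescence. Measurements followed overnight exposure (37C, 5% CO2) of HEK293 cells, 2,000 per well, to 23 nL compound.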

[10] = qHTS assay to test for compound auto fluorescence at 535 nm (green) in HEK293 cells (AID 720680)
[11] = qHTS assay to test for compound auto fluorescence at 460 nm (blue) in HEK293 cell free culture (AID 720681)
Summary of the method: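 Compounds were added to cell-free DMEM with 10% FBS and fluorescence read directly. The blue channel used 405 nm excitation and 460 nm emission, with triamterene as the reference fluorophore.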

[12] = qHTS assay to test for compound auto fluorescence at 535 nm (green) in HEK293 cell free culture (AID 720682)
Summary of the method: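 Fluorescein serves as the green reference fluorophore; each compound's intrinsic emission at 535 nm (excitation 485 nm) is reported as an equivalent amount of that dye, measured in serum-containing DMEM without cells.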

[13] = qHTS assay to test for compound auto fluorescence at 590 nm (red) in HEK293 cell free culture (AID 720683)
Summary of the method: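 Cell-free wells of DMEM with 10% FBS received compound, and intrinsic fluorescence was read at excitation/emission 540/590 nm. Values expressed as equivalence to Rose Bengal sodium.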

[14] = qHTS assay to test for compound auto fluorescence at 590 nm (red) in HepG2 cell free culture (AID 720684)
Summary of the method: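 Rose Bengal sodium served as the reference for red signal. Test compounds were dispensed into serum-containing MEM (10% FBS) without cells, and plates were read at 540/590 nm.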

[15] = qHTS assay to test for compound auto fluorescence at 460 nm (blue) in HepG2 cell free culture (AID 720685)
Summary of the method: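 Cell-free plates of MEM plus 10% FBS received 23 nL compound or DMSO vehicle; blue-channel (405/460 nm) intensity scored against triamterene as reference fluorophore.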

[16] = qHTS assay to test for compound auto fluorescence at 535 nm (green) in HepG2 cell free culture (AID 720686)
[17] = qHTS assay to test for compound auto fluorescence at 460 nm (blue) in HepG2 cells (AID 720687)
Summary of the method: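 HepG2 cells in MEM with 10% FBS, attached overnight at 37 C, were exposed to compound or DMSO for 1 hr at 37 C, 5% CO2. Blue fluorescence was read at 405/460 nm, with triamterene as reference fluorophore.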

[18] = target: Glucocorticoid receptor (Homo sapiens) (UniProt P04150); assay: qHTS assay to identify small molecule antagonists of the glucocorticoid receptor (GR) signaling pathway (AID 720692; active = well fitted inhibition curve with a large enough effect in the signal ratio in the repeat runs, not every such curve was filed as active; the % refers to the signal ratio)
Summary of the method: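 Inhibition of dexamethasone-driven (5 nM final) beta-lactamase expression was measured in GRE-reporter HeLa cells over 18 h at 37C. Fluorescence was read after 2 h with the B/G FRET substrate at room temperature.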

[19] = qHTS assay to identify small molecule antagonists of the glucocorticoid receptor (GR) signaling pathway - cell viability counter screen (AID 720693); note: nearly all actives have a fitted effect of over 55% in size
[20] = qHTS assay for identifying genotoxic compounds that show differential cytotoxicity against isogenic chicken DT40 cell lines with known DNA damage response pathways - wild type cell line (AID 743012); note: nearly all actives have a fitted effect of over 60% in size
Summary of the method: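 Viability by ATP luminescence (CellTiter-Glo, 30 min RT) after 40 h compound treatment at 37 C/5% CO2, using 300 parental DNA repair-proficient DT40 cells per well.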

[21] = qHTS assay for identifying genotoxic compounds that show differential cytotoxicity against isogenic chicken DT40 cell lines with known DNA damage response pathways - Rev3 mutant cell line (AID 743014); note: nearly all actives have a fitted effect of over 55% in size
[22] = qHTS assay for identifying genotoxic compounds that show differential cytotoxicity against isogenic chicken DT40 cell lines with known DNA damage response pathways - Rad54/Ku70 mutant cell line (AID 743015); note: nearly all actives have a fitted effect of over 60% in size
[23] = qHTS assay to identify small molecule antagonists of the androgen receptor (AR) signaling pathway - cell viability counter screen (AID 743033; note: nearly all actives have a fitted effect of over 45% in size)
[24] = target: Androgen receptor (Homo sapiens) (UniProt P10275); assay: qHTS assay to identify small molecule antagonists of the androgen receptor (AR) signaling pathway (AID 743035; active = well fitted inhibition curve with a large enough effect in the signal ratio in the repeat runs, not every such curve was filed as active; the % refers to the signal ratio)
Summary of the method: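 Antagonist mode: AR-bla HEK293 cells co-treated with test compounds and agonist R1881 for 16 h at 37C, 5% CO2. Beta-lactamase activity read as FRET fluorescence after 2 h room-temperature substrate loading.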

[25] = target: Androgen receptor (Homo sapiens) (UniProt P10275); assay: qHTS assay to identify small molecule agonists of the androgen receptor (AR) signaling pathway (AID 743036; active = well fitted activation curve with a large enough effect in the signal ratio in the repeat runs, with a control signal flat, not every such curve was filed as active; the % refers to the signal ratio)
Summary of the method: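 Fluorescence from a beta-lactamase FRET substrate served as read-out in AR-UAS-bla GripTite HEK293 cells. Cells were treated with DMSO-dissolved compounds for 16 h at 37C, then with LiveBLAzer B/G substrate for 2 h at room temperature.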

[26] = target: Androgen receptor (Homo sapiens) (UniProt P10275); assay: qHTS assay to identify small molecule agonists of the androgen receptor (AR) signaling pathway using the MDA cell line (AID 743040; note: nearly all actives have a fitted effect of over 20% in size)
Summary of the method: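 Luciferase read-out, ONE-Glo, 30 min RT. Cells: MDA-kb2 AR-luc, MMTV promoter with AR and GR response elements. Compound exposure 16 h, 37C, 0% CO2, after 5 h pre-incubation. qHTS agonist mode.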

[27] = qHTS assay to identify small molecule antagonists of the androgen receptor (AR) signaling pathway using the MDA cell line - cell viability counter screen (AID 743041; note: nearly all actives have a fitted effect of over 45% in size)
Summary of the method: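 Cytotoxicity counter screen: MDA-kb2 AR-luc cells, compound + R1881, 16 h, 37C, 0% CO2; CellTiter-Fluor added at 15.5 h, fluorescence read after 30 min.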

[28] = target: Androgen receptor (Homo sapiens) (UniProt P10275); assay: qHTS assay to identify small molecule antagonists of the androgen receptor (AR) signaling pathway using the MDA cell line (AID 743042; note: nearly all actives have a fitted effect of over 55% in size)
Summary of the method: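 MDA-kb2 breast carcinoma cells carrying MMTV-luciferase (AR/GR responsive) were co-treated with compounds and the agonist R1881 for 16 h at 37C. Inhibition read as ONE-Glo luminescence; CellTiter-Fluor fluorescence measured in parallel for cytotoxicity.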

[29] = qHTS assay to identify small molecule antagonists of the thyroid receptor (TR) signaling pathway - cell viability counter screen (AID 743064); note: nearly all actives have a fitted effect of over 50% in size
Summary of the method: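 Fluorescence from CellTiter-Fluor, added after 23.5 h exposure at 37 °C, reported viability of GH3.TRE-Luc cells co-treated with compound and 1 nM T3. Measured in the same wells as the luciferase TR readout.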

[30] = qHTS assay to identify small molecule antagonists of the thyroid receptor (TR) signaling pathway (AID 743065); note: series mostly up to about 70 µM; nearly all actives have a fitted effect of over 55% in size
Summary of the method: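 GH3.TRE-Luc rat pituitary cells (two TREs driving luciferase) were dosed with compound, then stimulated with 1 nM T3 (final) for 23.5 h at 37 C. ONE-Glo luminescence was the read-out, with CellTiter-Fluor fluorescence as the cytotoxicity counter-screen.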

[31] = system: thyroid hormone receptor (rat, GH3 cells); assay: qHTS assay to identify small molecule agonists of the thyroid receptor (TR) signaling pathway (AID 743066; calls by dose curve)
[32] = target: Estrogen receptor (Homo sapiens) (UniProt P03372); assay: qHTS assay to identify small molecule antagonists of the estrogen receptor alpha (ER-alpha) signaling pathway (AID 743069; active = well fitted curve in the direction sought with a large enough effect in the signal ratio in the repeat runs, not every such curve was filed as active; the % refers to the signal ratio)
Summary of the method: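 Beta-lactamase FRET fluorescence is read after 2 hr at room temperature with LiveBLAzer B/G substrate. Before that, ER-alpha-bla HEK293 cells sit 4 hr after plating, then receive compound plus 17beta-estradiol and incubate 18 hr at 37C.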

[33] = qHTS assay to identify small molecule antagonists of the estrogen receptor alpha (ER-alpha) signaling pathway - cell viability counter screen (AID 743074; calls by dose curve;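 note: HEK293 cells carrying ER-alpha-UAS-bla reporter stimulated with 17beta-estradiol; nearly all actives have a fitted effect of over 45% in size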)
[34] = target: Estrogen receptor (Homo sapiens) (UniProt P03372); assay: qHTS assay to identify small molecule agonists of the estrogen receptor alpha (ER-alpha) signaling pathway (AID 743075; calls by dose curve;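 note: HEK293 GripTite cells with ER-alpha and UAS-driven beta-lactamase reporter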)
[35] = target: Estrogen receptor (Homo sapiens) (UniProt P03372); assay: qHTS assay to identify small molecule agonists of the estrogen receptor alpha (ER-alpha) signaling pathway using the BG1 cell line (AID 743079); note: nearly all actives have a fitted effect of over 20% in size
[36] = qHTS assay to identify small molecule antagonists of the estrogen receptor alpha (ER-alpha) signaling pathway using the BG1 cell line (AID 743080; calls by dose curve;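 note: BG1 cells stimulated with 17beta-estradiol alongside compound; series mostly up to about 70 µM; nearly all actives have a fitted effect of over 25% in size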)
Summary of the method: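 BG1Luc4E2, endogenous ER-alpha, 4xERE-luc; 5 d charcoal-stripped FBS, phenol red free; 24 h plating; cpd + 17beta-estradiol 21.5 h, 37 C/5% CO2; CellTiter-Fluor viability 30 min, then ONE-Glo luciferase 30 min RT.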

[37] = qHTS assay to identify small molecule antagonists of the estrogen receptor alpha (ER-alpha) signaling pathway using the BG1 cell line - cell viability counter screen (AID 743081);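 note: compound given together with 17beta-estradiol as the ER stimulus; series mostly up to about 70 µM; nearly all actives have a fitted effect of over 45% in size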
[38] = target: Aromatase (Homo sapiens) (UniProt P11511); assay: qHTS assay to identify aromatase inhibitors (AID 743083)
[39] = qHTS assay to identify aromatase inhibitors - cell viability counter screen (AID 743084)
[40] = target: Aryl hydrocarbon receptor (Homo sapiens) (UniProt P35869); assay: qHTS assay to identify small molecule that activate the aryl hydrocarbon receptor (AhR) signaling pathway (AID 743085);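 note: HG2L7.5c1 human HepG2 liver cells with stably integrated DRE-driven firefly reporter; series mostly up to about 70 µM; nearly all actives have a fitted effect of over 15% in size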
Summary of the method: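 Cell line HG2L7.5c1 (human hepatoma, 20× DRE-luc). Plated, 5 h 37C, compound/DMSO added, 24 h 37C. CellTiter-Fluor 30 min 37C → fluorescence; then ONE-Glo 30 min RT → luminescence.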

[41] = qHTS assay to identify small molecule that activate the aryl hydrocarbon receptor (AhR) signaling pathway - cell viability counter screen (AID 743086)
Summary of the method: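 HepG2-AhR-luc (HG2L7.5c1) cells, 4000/well, treated 24 h at 37 C with compound; viability measured as CellTiter-Fluor fluorescence after 30 min in the same wells as the luciferase read.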

[42] = qHTS assay to identify small molecule antagonists of the estrogen related receptor (ERR) signaling pathway - cell viability counter screen (AID 1224818);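 note: series mostly up to about 46 µM; viability measured after 17.5 h of compound exposure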
Summary of the method: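 Cytotoxicity counter screen: fluorescence from CellTiter-Fluor, added after 17.5 h compound exposure at 37 C and read 30 min later. ERR cell line seeded at 2,000 cells/well, preincubated 6 h before dosing.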

[43] = qHTS assay to identify small molecule antagonists of the estrogen related receptor (ERR) signaling pathway (AID 1224819;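 note: luminescence from an ERR-driven luciferase reporter measured with One-Glo reagent; series mostly up to about 46 µM; nearly all actives have a fitted effect of over 50% in size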)
Summary of the method: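 LOPAC library screened for antagonism as reduced One-Glo luminescence in ERR reporter cells (2,000/well). Compounds were added after 6 h pre-incubation and left 18 h at 37C; reading followed a 30 min room-temperature reagent step.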

[44] = qHTS assay to identify small molecule agonists of the estrogen related receptor (ERR) signaling pathway (AID 1224820)
Summary of the method: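 Following a 6 h settling period, 2,000 ERR cells per well receive DMSO-dissolved compounds by pin tool and incubate 18 h at 37 C; agonist activity is scored from One-Glo luminescence read 30 min post-addition.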

[45] = system: estrogen-related receptor alpha (ERRalpha) with PGC-1alpha coactivator, human; assay: qHTS assay to identify small molecule antagonists of the estrogen related receptor signaling pathway with the pleiotropic PPARgamma coactivator (PGC) (AID 1224821; calls by dose curve;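 note: series mostly up to about 46 µM; lower luminescence signal means antagonism of PGC/ERR signalling; nearly all actives have a fitted effect of over 50% in size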)
Summary of the method: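 Screening used NTP's PGC/ERR cells, dosed via pin tool with compound in DMSO alongside positive and negative controls. After 18 h at 37 C, One-Glo reagent sat 30 min at room temperature before luminescence detection.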

[46] = qHTS assay to identify small molecule antagonists of the estrogen related receptor signaling pathway with the pleiotropic PPARgamma coactivator (PGC) cell viability counter screen (AID 1224822; note: series mostly up to about 46 µM)
Summary of the method: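 Viability counter-screen read by fluorescence intensity after 30 min with CellTiter-Fluor at 37 C; PGC/ERR reporter cells were exposed to compounds for 17.5 h at 37 C following a 6 h preincubation.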

[47] = qHTS assay to identify small molecule phospholipidosis (PLD) inducers (AID 1259344; active = well fitted curve in the direction sought with a large enough effect; an effect the other way counts as inactive or inconclusive)
Summary of the method: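 Read-out is LipidTOX Red fluorescence (ex 595/em 615) imaged in HepG2 cells after 24 h compound exposure at 37 C, with Hoechst nuclear counterstain (ex 352/em 461) allowing per-cell normalisation.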

Measured: Potency

Sequence of Androgen receptor (Homo sapiens) (P10275 whole entry, looked up): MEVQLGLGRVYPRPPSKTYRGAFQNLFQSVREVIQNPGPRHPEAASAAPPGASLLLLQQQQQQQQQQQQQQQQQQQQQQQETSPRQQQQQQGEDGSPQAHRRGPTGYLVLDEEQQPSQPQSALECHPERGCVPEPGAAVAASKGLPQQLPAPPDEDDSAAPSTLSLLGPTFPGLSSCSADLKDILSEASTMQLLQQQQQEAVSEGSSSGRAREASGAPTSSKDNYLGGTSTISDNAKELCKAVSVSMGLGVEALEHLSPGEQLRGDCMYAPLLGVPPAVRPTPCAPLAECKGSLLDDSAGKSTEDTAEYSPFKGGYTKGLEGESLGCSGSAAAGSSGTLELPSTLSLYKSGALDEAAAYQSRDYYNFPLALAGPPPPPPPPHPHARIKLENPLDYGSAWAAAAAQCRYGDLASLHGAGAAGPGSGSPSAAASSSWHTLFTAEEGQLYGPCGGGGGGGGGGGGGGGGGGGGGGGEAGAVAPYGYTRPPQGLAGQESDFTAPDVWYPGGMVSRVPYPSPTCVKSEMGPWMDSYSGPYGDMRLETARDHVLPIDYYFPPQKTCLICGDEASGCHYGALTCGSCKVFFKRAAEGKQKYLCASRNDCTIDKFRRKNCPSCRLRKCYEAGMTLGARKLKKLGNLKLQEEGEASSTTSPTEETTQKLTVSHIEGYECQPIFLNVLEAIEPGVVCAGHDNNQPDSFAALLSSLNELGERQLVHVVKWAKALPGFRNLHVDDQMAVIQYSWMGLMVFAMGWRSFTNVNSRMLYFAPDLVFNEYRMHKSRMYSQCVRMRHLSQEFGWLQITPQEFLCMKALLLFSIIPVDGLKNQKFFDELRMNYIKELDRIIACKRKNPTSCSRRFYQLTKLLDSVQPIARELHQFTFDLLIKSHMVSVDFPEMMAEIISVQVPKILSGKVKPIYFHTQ
Sequence of Estrogen receptor (Homo sapiens) (P03372 whole entry, looked up): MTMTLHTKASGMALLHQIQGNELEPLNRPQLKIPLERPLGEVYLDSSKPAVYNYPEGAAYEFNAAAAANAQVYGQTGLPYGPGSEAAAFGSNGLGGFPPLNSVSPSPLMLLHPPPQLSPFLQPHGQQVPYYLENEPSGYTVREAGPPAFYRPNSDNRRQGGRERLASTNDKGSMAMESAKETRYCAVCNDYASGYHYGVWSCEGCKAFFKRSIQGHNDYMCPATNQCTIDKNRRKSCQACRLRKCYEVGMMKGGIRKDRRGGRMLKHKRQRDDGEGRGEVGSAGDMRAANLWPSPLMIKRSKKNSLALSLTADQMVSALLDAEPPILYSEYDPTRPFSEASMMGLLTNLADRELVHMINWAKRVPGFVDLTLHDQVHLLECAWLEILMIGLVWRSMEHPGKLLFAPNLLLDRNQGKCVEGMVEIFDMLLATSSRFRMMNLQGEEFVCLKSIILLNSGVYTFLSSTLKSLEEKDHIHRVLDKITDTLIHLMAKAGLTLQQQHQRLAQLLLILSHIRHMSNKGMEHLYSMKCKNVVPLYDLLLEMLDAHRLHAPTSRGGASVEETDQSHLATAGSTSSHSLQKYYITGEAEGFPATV
Sequence of Aromatase (Homo sapiens) (P11511 whole entry, looked up): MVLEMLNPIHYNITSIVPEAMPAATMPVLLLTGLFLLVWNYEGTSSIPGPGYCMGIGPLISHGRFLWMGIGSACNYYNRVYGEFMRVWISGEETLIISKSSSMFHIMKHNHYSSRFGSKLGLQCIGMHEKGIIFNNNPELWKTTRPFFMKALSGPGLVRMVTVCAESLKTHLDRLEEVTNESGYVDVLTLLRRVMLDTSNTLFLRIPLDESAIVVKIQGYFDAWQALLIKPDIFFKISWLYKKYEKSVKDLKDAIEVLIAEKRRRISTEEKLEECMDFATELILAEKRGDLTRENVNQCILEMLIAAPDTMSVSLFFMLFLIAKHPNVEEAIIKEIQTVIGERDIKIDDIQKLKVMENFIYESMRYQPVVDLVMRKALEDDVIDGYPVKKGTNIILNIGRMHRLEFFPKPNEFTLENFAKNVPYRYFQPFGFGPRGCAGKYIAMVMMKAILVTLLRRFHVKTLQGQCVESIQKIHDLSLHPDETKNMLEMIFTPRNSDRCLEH
Sequence of Aryl hydrocarbon receptor (Homo sapiens) (P35869 whole entry, looked up): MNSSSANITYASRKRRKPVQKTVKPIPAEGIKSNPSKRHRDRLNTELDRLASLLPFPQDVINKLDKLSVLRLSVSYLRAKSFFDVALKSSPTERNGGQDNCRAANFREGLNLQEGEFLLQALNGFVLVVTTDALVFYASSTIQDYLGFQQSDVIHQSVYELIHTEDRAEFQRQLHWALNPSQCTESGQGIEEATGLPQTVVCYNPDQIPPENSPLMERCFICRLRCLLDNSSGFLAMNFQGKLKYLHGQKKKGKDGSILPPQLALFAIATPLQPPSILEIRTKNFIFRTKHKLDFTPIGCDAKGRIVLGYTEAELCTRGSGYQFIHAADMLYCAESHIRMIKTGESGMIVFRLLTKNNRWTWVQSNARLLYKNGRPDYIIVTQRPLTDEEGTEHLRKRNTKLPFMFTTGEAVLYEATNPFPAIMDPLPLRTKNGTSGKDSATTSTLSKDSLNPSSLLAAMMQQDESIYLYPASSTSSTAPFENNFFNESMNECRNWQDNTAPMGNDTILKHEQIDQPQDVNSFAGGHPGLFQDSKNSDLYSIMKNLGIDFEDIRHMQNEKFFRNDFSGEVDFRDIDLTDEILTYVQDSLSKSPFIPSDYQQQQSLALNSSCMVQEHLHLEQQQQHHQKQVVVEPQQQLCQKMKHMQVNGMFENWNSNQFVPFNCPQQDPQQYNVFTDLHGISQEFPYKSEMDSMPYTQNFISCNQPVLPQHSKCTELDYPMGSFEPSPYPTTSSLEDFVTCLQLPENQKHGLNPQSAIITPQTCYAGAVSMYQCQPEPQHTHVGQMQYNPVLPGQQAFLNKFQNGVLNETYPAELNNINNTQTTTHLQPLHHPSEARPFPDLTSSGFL
Sequence of Glucocorticoid receptor (Homo sapiens) (P04150 whole entry, looked up): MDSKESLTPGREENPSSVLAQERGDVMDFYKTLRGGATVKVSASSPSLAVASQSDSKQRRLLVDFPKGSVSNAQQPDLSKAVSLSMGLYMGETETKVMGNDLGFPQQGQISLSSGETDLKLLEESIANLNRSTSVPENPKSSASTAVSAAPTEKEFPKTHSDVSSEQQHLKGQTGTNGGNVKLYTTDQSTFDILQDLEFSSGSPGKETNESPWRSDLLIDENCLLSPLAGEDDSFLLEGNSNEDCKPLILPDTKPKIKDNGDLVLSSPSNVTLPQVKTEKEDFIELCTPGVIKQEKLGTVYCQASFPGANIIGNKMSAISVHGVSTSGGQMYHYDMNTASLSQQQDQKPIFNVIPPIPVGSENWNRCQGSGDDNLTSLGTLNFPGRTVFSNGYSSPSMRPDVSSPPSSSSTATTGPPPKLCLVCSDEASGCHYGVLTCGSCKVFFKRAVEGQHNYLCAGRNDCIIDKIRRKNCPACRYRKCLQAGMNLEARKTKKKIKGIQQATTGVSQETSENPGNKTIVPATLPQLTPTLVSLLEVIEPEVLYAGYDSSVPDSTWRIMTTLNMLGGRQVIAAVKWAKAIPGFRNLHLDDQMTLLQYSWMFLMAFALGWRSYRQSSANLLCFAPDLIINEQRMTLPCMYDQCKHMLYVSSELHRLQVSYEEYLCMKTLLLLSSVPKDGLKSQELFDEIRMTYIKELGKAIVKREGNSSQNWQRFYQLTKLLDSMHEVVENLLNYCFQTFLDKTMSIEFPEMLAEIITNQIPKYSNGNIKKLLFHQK

NC(=O)CN1CC(O)CC1=O (configuration not stated)
inactive: all assays above
